According to PubChem BioAssay AID1159580 (chemical genetic matrix, 2015):
Among all 5,500 compounds or so, about 2,000 (36%) were called active. Not shown: some 18% with an inconclusive outcome. Some of the results follow. A number with no mark means an inactive call. No stated cut-off is given here; in the data, active means normalized growth mostly below about 0.91 (no sharp cut-off); inconclusive means no clear call, values can overlap the other calls; inactive means mostly above about 0.92.

Assay: chemical genetic growth profiling, strain panel (AID 1159580);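 further: tested at 20 µM; growth read once vehicle control cultures reached saturation at 30 °C; 1 = growth at the plate median or of vehicle wells; lower values mean less growth of the strain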
Details: growth OD

For `Cc1cc(OC(=O)c2c(C)cc(OC(=O)c3c(C)cc(O)cc3O)cc2O)cc(O)c1C(=O)O`, which normalized growth (S. cerevisiae deletion strains, locus YAL013W, strain DEP1, hits give low values) is on record?
Its normalized growth is 1.02.

And the normalized growth (S. cerevisiae deletion strains, locus YBR021W, strain FUR4, hits give low values)?
Its normalized growth is 0.985.

What about the normalized growth (S. cerevisiae deletion strains, locus YBR229C, strain ROT2, hits give low values) of the same compound?
Its normalized growth is 1.03.

What about the normalized growth (S. cerevisiae deletion strains, locus YCL029C, strain bik1, hits give low values) of the same compound?
The normalized growth was 0.973.

What about the normalized growth (S. cerevisiae deletion strains, locus YDL035C, strain GPR1, hits give low values) of the same compound?
The normalized growth was 0.997.

And the normalized growth (S. cerevisiae deletion strains, locus YDL074C, strain BRE1, hits give low values)?
Its normalized growth is 1.01.

What about the normalized growth (S. cerevisiae deletion strains, locus YDL101C, strain DUN1, hits give low values) of the same compound?
The normalized growth was 1.02.

And the normalized growth (S. cerevisiae deletion strains, locus YDL134C, strain PPH21, hits give low values)?
The normalized growth was 1.03.

And the normalized growth (S. cerevisiae deletion strains, locus YDL185W, strain tfp1, hits give low values)?
Its normalized growth is 0.99.

What about the normalized growth (S. cerevisiae deletion strains, locus YDL192W, strain arf1, hits give low values) of the same compound?
The normalized growth was 0.979.

What about the normalized growth (S. cerevisiae deletion strains, locus YDR101C, strain arx1, hits give low values) of the same compound?
The normalized growth was 0.971.

What about the normalized growth (S. cerevisiae deletion strains, locus YDR150W, strain NUM1, hits give low values) of the same compound?
The normalized growth was 1.03.

And the normalized growth (S. cerevisiae deletion strains, locus YDR162C, strain NBP2, hits give low values)?
Its normalized growth is 0.998.

What about the normalized growth (S. cerevisiae deletion strains, locus YDR318W, strain mcm21, hits give low values) of the same compound?
The normalized growth was 0.967.

What about the normalized growth (S. cerevisiae deletion strains, locus YDR388W, hits give low values) of the same compound?
The normalized growth was 0.992.

And the normalized growth (S. cerevisiae deletion strains, locus YDR502C, strain sam2, hits give low values)?
Its normalized growth is 0.991.

And the normalized growth (S. cerevisiae deletion strains, locus YER110C, hits give low values)?
Its normalized growth is 0.986.

And the normalized growth (S. cerevisiae deletion strains, locus YER155C, strain BEM2, hits give low values)?
The normalized growth was 1.03.

What about the normalized growth (S. cerevisiae deletion strains, locus YER167W, strain BCK2, hits give low values) of the same compound?
The normalized growth was 1.

What about the normalized growth (S. cerevisiae deletion strains, locus YGL078C, strain dbp3, hits give low values) of the same compound?
The normalized growth was 1.

And the normalized growth (S. cerevisiae deletion strains, locus YGL086W, strain mad1, hits give low values)?
Its normalized growth is 0.98.

And the normalized growth (S. cerevisiae deletion strains, locus YGL248W, strain PDE1, hits give low values)?
Its normalized growth is 1.04.

What about the normalized growth (S. cerevisiae deletion strains, locus YGR078C, strain PAC10, hits give low values) of the same compound?
Its normalized growth is 1.

What about the normalized growth (S. cerevisiae deletion strains, locus YGR135W, strain pre9, hits give low values) of the same compound?
Its normalized growth is 0.999.

And the normalized growth (S. cerevisiae deletion strains, locus YGR229C, strain SMI1, hits give low values)?
The normalized growth was 0.953.

What about the normalized growth (S. cerevisiae deletion strains, locus YGR252W, strain gcn5, hits give low values) of the same compound?
The normalized growth was 0.872.

What about the normalized growth (S. cerevisiae deletion strains, locus YHR030C, strain SLT2, hits give low values) of the same compound?
Its normalized growth is 1.02.

What about the normalized growth (S. cerevisiae deletion strains, locus YHR079C, strain IRE1 (second series), hits give low values) of the same compound?
The normalized growth was 0.971.

And the normalized growth (S. cerevisiae deletion strains, locus YHR094C, strain hxt1, hits give low values)?
The normalized growth was 1.01.

What about the normalized growth (S. cerevisiae deletion strains, locus YHR129C, strain ARP1, hits give low values) of the same compound?
The normalized growth was 1.02.

What about the normalized growth (S. cerevisiae deletion strains, locus YHR200W, strain rpn10, hits give low values) of the same compound?
Its normalized growth is 0.994.

And the normalized growth (S. cerevisiae deletion strains, locus YIL066C, strain RNR3, hits give low values)?
The normalized growth was 1.01.

And the normalized growth (S. cerevisiae deletion strains, locus YIL073C, strain SPO22, hits give low values)?
Its normalized growth is 0.956.

And the normalized growth (S. cerevisiae deletion strains, locus YIL125W, strain kgd1, hits give low values)?
Its normalized growth is 1.02.

What about the normalized growth (S. cerevisiae deletion strains, locus YIR030C, strain dcg1, hits give low values) of the same compound?
Its normalized growth is 0.998.

And the normalized growth (S. cerevisiae deletion strains, locus YJL095W, strain BCK1, hits give low values)?
Its normalized growth is 0.986.

What about the normalized growth (S. cerevisiae deletion strains, locus YJL134W, strain LCB3, hits give low values) of the same compound?
Its normalized growth is 1.02.

What about the normalized growth (S. cerevisiae deletion strains, locus YJL168C, strain set2, hits give low values) of the same compound?
The normalized growth was 0.999.

And the normalized growth (S. cerevisiae deletion strains, locus YJL187C, strain SWE1 (second series), hits give low values)?
The normalized growth was 1.01.

What about the normalized growth (S. cerevisiae deletion strains, locus YJR043C, strain POL32, hits give low values) of the same compound?
The normalized growth was 0.981.

And the normalized growth (S. cerevisiae deletion strains, locus YJR075W, strain HOC1, hits give low values)?
Its normalized growth is 0.979.

What about the normalized growth (S. cerevisiae deletion strains, locus YKL009W, strain mrt4, hits give low values) of the same compound?
Its normalized growth is 0.76 (active).

What about the normalized growth (S. cerevisiae deletion strains, locus YKL068W, hits give low values) of the same compound?
The normalized growth was 1.

What about the normalized growth (S. cerevisiae deletion strains, locus YKL085W, strain MDH1 (second series), hits give low values) of the same compound?
The normalized growth was 0.975.

What about the normalized growth (S. cerevisiae deletion strains, locus YKL085W, strain MDH1, hits give low values) of the same compound?
Its normalized growth is 0.975.

And the normalized growth (S. cerevisiae deletion strains, locus YKL190W, strain CNB1, hits give low values)?
Its normalized growth is 1.02.

And the normalized growth (S. cerevisiae deletion strains, locus YKR001C, strain vps1, hits give low values)?
The normalized growth was 0.967.

And the normalized growth (S. cerevisiae deletion strains, locus YLR039C, strain RIC1, hits give low values)?
The normalized growth was 0.997.

And the normalized growth (S. cerevisiae deletion strains, locus YLR058C, strain SHM2, hits give low values)?
The normalized growth was 1.02.

What about the normalized growth (S. cerevisiae deletion strains, locus YLR102C, strain apc9, hits give low values) of the same compound?
Its normalized growth is 1.01.

What about the normalized growth (S. cerevisiae deletion strains, locus YLR262C, strain YPT6, hits give low values) of the same compound?
The normalized growth was 1.

What about the normalized growth (S. cerevisiae deletion strains, locus YLR268W, strain sec22, hits give low values) of the same compound?
Its normalized growth is 0.982.

And the normalized growth (S. cerevisiae deletion strains, locus YLR330W, strain CHS5, hits give low values)?
Its normalized growth is 1.01.

And the normalized growth (S. cerevisiae deletion strains, locus YLR342W, strain FKS1 (second series), hits give low values)?
The normalized growth was 0.937.

What about the normalized growth (S. cerevisiae deletion strains, locus YLR371W, strain rom2, hits give low values) of the same compound?
The normalized growth was 0.999.

And the normalized growth (S. cerevisiae deletion strains, locus YLR418C, strain cdc73, hits give low values)?
Its normalized growth is 0.959.

And the normalized growth (S. cerevisiae deletion strains, locus YML016C, strain PPZ1, hits give low values)?
Its normalized growth is 1.03.

What about the normalized growth (S. cerevisiae deletion strains, locus YML032C, strain rad52, hits give low values) of the same compound?
Its normalized growth is 0.965.

What about the normalized growth (S. cerevisiae deletion strains, locus YML124C, strain tub3, hits give low values) of the same compound?
The normalized growth was 1.01.

And the normalized growth (S. cerevisiae deletion strains, locus YMR078C, strain ctf18, hits give low values)?
The normalized growth was 1.

And the normalized growth (S. cerevisiae deletion strains, locus YMR223W, strain ubp8, hits give low values)?
Its normalized growth is 0.967.

What about the normalized growth (S. cerevisiae deletion strains, locus YMR263W, strain SAP30, hits give low values) of the same compound?
Its normalized growth is 1.02.

What about the normalized growth (S. cerevisiae deletion strains, locus YMR307W, strain GAS1, hits give low values) of the same compound?
Its normalized growth is 0.862.

What about the normalized growth (S. cerevisiae deletion strains, locus YNL067W, strain RPL9B, hits give low values) of the same compound?
The normalized growth was 1.01.

What about the normalized growth (S. cerevisiae deletion strains, locus YNL128W, strain TEP1, hits give low values) of the same compound?
The normalized growth was 1.04.

And the normalized growth (S. cerevisiae deletion strains, locus YNL153C, strain GIM3, hits give low values)?
The normalized growth was 1.02.

And the normalized growth (S. cerevisiae deletion strains, locus YNL233W, strain BNI4, hits give low values)?
The normalized growth was 0.995.

And the normalized growth (S. cerevisiae deletion strains, locus YNL250W, strain rad50, hits give low values)?
The normalized growth was 0.997.

What about the normalized growth (S. cerevisiae deletion strains, locus YNL271C, strain bni1, hits give low values) of the same compound?
The normalized growth was 0.985.

What about the normalized growth (S. cerevisiae deletion strains, locus YNL298W, strain CLA4, hits give low values) of the same compound?
The normalized growth was 0.981.

What about the normalized growth (S. cerevisiae deletion strains, locus YNL307C, strain MCK1, hits give low values) of the same compound?
Its normalized growth is 0.966.

And the normalized growth (S. cerevisiae deletion strains, locus YNL322C, strain KRE1, hits give low values)?
The normalized growth was 1.03.

And the normalized growth (S. cerevisiae deletion strains, locus YNR052C, strain pop2, hits give low values)?
Its normalized growth is 0.972.

What about the normalized growth (S. cerevisiae deletion strains, locus YOL006C, strain TOP1, hits give low values) of the same compound?
The normalized growth was 0.993.

What about the normalized growth (S. cerevisiae deletion strains, locus YOL012C, strain htz1) of the same compound?
The normalized growth was 0.878.

And the normalized growth (S. cerevisiae deletion strains, locus YOL147C, strain pex11, hits give low values)?
The normalized growth was 0.999.

What about the normalized growth (S. cerevisiae deletion strains, locus YOR061W, strain CKA2, hits give low values) of the same compound?
Its normalized growth is 1.02.

What about the normalized growth (S. cerevisiae deletion strains, locus YOR069W, strain VPS5, hits give low values) of the same compound?
The normalized growth was 1.01.

What about the normalized growth (S. cerevisiae deletion strains, locus YOR136W, strain idh2, hits give low values) of the same compound?
The normalized growth was 0.982.

What about the normalized growth (S. cerevisiae deletion strains, locus YOR144C, strain elg1, hits give low values) of the same compound?
The normalized growth was 1.01.

What about the normalized growth (S. cerevisiae deletion strains, locus YOR184W, strain ser1, hits give low values) of the same compound?
Its normalized growth is 0.95.

What about the normalized growth (S. cerevisiae deletion strains, locus YOR316C, strain cot1, hits give low values) of the same compound?
Its normalized growth is 0.996.

And the normalized growth (S. cerevisiae deletion strains, locus YPL055C, strain LGE1, hits give low values)?
The normalized growth was 1.03.

What about the normalized growth (S. cerevisiae deletion strains, locus YPL241C, strain CIN2, hits give low values) of the same compound?
Its normalized growth is 1.02.

And the normalized growth (S. cerevisiae deletion strains, locus YPR119W, strain clb2, hits give low values)?
The normalized growth was 1.

What about the normalized growth (S. cerevisiae deletion strains, locus YPR141C, strain kar3, hits give low values) of the same compound?
Its normalized growth is 1.01.

What about the normalized growth (S. cerevisiae deletion strains, locus YPR163C, strain tif3, hits give low values) of the same compound?
Its normalized growth is 1.

And the normalized growth (S. cerevisiae deletion strains, locus YPR167C, strain met16, hits give low values)?
Its normalized growth is 1.01.

And the normalized growth (S. cerevisiae deletion strains, strain wtn01, hits give low values)?
The normalized growth was 0.994.

And the normalized growth (S. cerevisiae strains, strain wild type, hits give low values)?
Its normalized growth is 1.
